Source: PubChem
LYPLA2 inh: counter-screen for PME1 inhibitors: inhibitors of human LYPLA2. actives 0.38% (n = 320,000). O95372. recombinant LYPLA2, FP-Rh probe fluorescence polarization. inhibition, % at 5.9 µM;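 active = inhibition above the screen-wide mean plus 3 SD, limit set per campaign, cut at about 26% in these data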
PME-1 inh: blocks human protein phosphatase methylesterase 1 | recombinant PME-1, FP-Rh probe fluorescence polarization | inhibition, % at 5.9 µM | actives 0.53% (n = 320,000);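 active = inhibition above the campaign mean of all compounds plus 3 SD, cut at about 26% in these data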;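 also: competitive labeling of PME-1 active site by serine hydrolase directed probe; inhibitors block probe labeling so polarization falls and inhibition rises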
PAD4 FP inh: blocks human protein arginine deiminase 4; Q9UM07; recombinant PAD4, RCA probe fluorescence polarization; inhibition, % at 6.36 µM; actives 0.41% (n = 330,000);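 active = percent inhibition above a cutoff equal to the mean of all tested compounds plus 3 SD, cut at about 15% in these data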
LYPLA1 counter: LYPLA1 (human) inhibition in PME1 counter-screen. actives 0.16% (n = 320,000). recombinant LYPLA1, FP-Rh probe fluorescence polarization. O75608. AID 2174. inhibition, % at 5.9 µM;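 active = inhibition above the mean of all tested compounds plus 3 SD, set per campaign, cut at about 14% in these data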;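 also: inhibitors block serine hydrolase probe labeling of LYPLA1 so polarization falls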
Target sequence (O75608 whole entry, looked up): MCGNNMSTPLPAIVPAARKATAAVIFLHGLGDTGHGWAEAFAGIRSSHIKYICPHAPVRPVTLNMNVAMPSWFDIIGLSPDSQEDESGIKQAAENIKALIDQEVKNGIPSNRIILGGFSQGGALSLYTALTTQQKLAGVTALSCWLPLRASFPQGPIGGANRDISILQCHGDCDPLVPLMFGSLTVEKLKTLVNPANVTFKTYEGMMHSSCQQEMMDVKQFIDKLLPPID
Fam108B counter: counter-screen for RBBP9 inhibitors: inhibitors of mouse Fam108B; recombinant Fam108B, FP-Rh probe fluorescence polarization; inhibition, % at 9.51 µM; actives 0.33% (n = 300,000); AID 1947;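 active = inhibition above the screen mean inhibition plus 3 SD, computed separately per campaign, cut at about 18% in these data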;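 also: inhibitors lower polarization as less probe binds the enzyme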
GSTO1 counter: GSTO1 inhibition, counter-screen for RBBP9 inhibitors | P78417 | recombinant GSTO1, activity-based probe fluorescence polarization | inhibition, % at 5.96 µM | actives 1.1% (n = 300,000) | AID 1974;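 active = inhibition above the campaign mean inhibition plus 3 SD, cut at about 35% in these data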
Target sequence (P78417 whole entry, looked up): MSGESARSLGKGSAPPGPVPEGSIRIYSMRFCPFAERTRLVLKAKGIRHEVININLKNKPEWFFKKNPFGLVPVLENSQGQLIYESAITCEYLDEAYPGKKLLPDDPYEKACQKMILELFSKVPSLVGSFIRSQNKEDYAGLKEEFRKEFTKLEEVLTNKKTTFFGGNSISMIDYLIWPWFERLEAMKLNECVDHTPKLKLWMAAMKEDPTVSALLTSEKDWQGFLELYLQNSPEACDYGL
Large screens that a line does not name were inactive. Hits are enriched below; roughly 1.8% of the tested compounds scored in any of these assays.

COc1ccc(-c2n[nH]c(C)c2-c2cc(OC)ccc2O)cc1	none
CCc1cccc(CC)c1NC(=O)CSc1nnc(C2CC2)n1C	none
Brc1ccc(C=Nc2ccc(Nc3ccccc3)cc2)s1	PAD4 FP inh 24.3, GSTO1 counter 37.1
CCCCCc1nnc(NC(=O)C2=COCCO2)s1	none
CC1=NN(c2ccccc2)C(=O)C1=C(C)C	GSTO1 counter 35
CCOC(=O)N1CCC2(CC1)C(C#N)=C(N)Oc1n[nH]c(CSc3ccc(C)cc3)c12	GSTO1 counter 35.5
CCOc1ccccc1NC(=O)CC1Nc2cc(C)c(C)cc2NC1=O (configuration not stated)	PME-1 inh 35
CCN(CC)CCCn1c(=S)[nH]c2cc(OC)c(OC)cc2c1=O	none
COc1cccc(N2CCN(c3ncnc4c3[nH]c3ccc(F)cc34)CC2C)c1 (configuration not stated)	PME-1 inh 28.4
O=C(CSc1ccc(S(=O)(=O)N2CCOCC2)cn1)Nc1ccc(F)c(F)c1	none (no result: Fam108B counter, GSTO1 counter)
Cc1ccc2cc(C#N)c(SCc3nnc(-c4ccccc4[N+](=O)[O-])o3)nc2c1	PME-1 inh 35
Cc1ccc(CCS(=O)(=O)c2ccc(C(C)(C)C)cc2)cn1	none
CC(C)(C)N/N=C/c1cc(Cl)cc([N+](=O)[O-])c1O	none
CC(Cc1ccc(O)c(O)c1)C(C)Cc1ccc(O)c(O)c1 (configuration not stated)	GSTO1 counter 52.4
Fc1ccccc1/C=N/Nc1nn[nH]n1	none
Cc1cc(C)nc(SCNC(=O)c2ccc(F)cc2)n1	GSTO1 counter 36.5
CCOC(=O)CCN(Cc1cccs1)S(=O)(=O)c1ccc(F)cc1	GSTO1 counter 37.5
Cc1cccc2sc(NNC(=O)c3cc(=O)c4ccccc4o3)nc12	PME-1 inh 47
O=C(CSc1nnc2ccccn12)c1ccc(Cl)cc1	GSTO1 counter 36.0
CC(C)(C)NC(=O)NC(=O)CSc1nnc(COc2ccccc2Cl)o1	GSTO1 counter 36
CCCCOC(=O)c1ccc(NC(=O)Nc2ccc(OC)c(OC)c2)cc1	PME-1 inh 40
Cc1noc(C(F)(F)F)c1C(=O)NNC(=O)c1cccc(C(F)(F)F)c1	none
Cn1ncc2c(Nc3cccc(Cl)c3)nc(Nc3cccc(Cl)c3)nc21	none
O=C(COC(=O)c1ccc([N+](=O)[O-])s1)Nc1ccc(Cl)cn1	none
Cc1c(O)ccc2c(CN3CCN(C/C=C/c4ccccc4)CC3)cc(=O)oc12	none
O=C(COc1ccc(Cl)cc1)NNC(=O)CSc1nncs1	none
COc1ccc(-c2csc3ncnc(Oc4cccc5ccc(C)nc45)c23)cc1	none
COc1ccc(CNc2nc3ccccc3n2C)c(OC)c1	none
CN1CCN(Cc2nc3c([nH]2)c(=O)[nH]c(=O)n3C)CC1	GSTO1 counter 36.3
O=C(O[C@@H]1OC2COC(=O)c3cc(O)c(O)c(O)c3-c3c(cc(O)c(O)c3O)C(=O)O[C@@H]([C@H]1O)[C@@H]2O)c1cc(O)c(O)c(O)c1	GSTO1 counter 73.4
O=C(Nc1nc2cc3c(cc2s1)OCCO3)c1cccs1	none
COc1cc2c(cc1OC)-c1cc3ccc4c(c3c[n+]1CC2)OCO4	GSTO1 counter 41.7
Cc1cc(C(=O)CSc2ncccn2)c(C)n1-c1cccc(F)c1	none
COc1cc2c(cc1NC(=S)Nc1cccc(C)c1)oc1ccccc12	GSTO1 counter 36.3
Cc1cc(=O)oc2c3c(cc(OCC(=O)NCC4CCC(C(=O)O)CC4)c12)OC(C)(C)CC3 (configuration not stated)	none
O=C(N/N=C/c1c(O)ccc2ccccc12)c1ccc[n+](CCO)c1	GSTO1 counter 43.8
O=C(COC(=O)c1ccc(Br)cc1)NCc1ccccc1	none
O=C(C[n+]1ccccc1)NNc1ccccc1	none
CCOc1ccccc1N1C(=O)CC(Nc2ccc(N3CCOCC3)cc2)C1=O (configuration not stated)	PAD4 FP inh 19
Cc1cc(C(=O)NCC(=O)OCC(=O)NCCc2ccccc2)ccc1[N+](=O)[O-]	none
Cn1cc(C(=O)N/N=C/c2c(O)ccc3ccccc23)ccc1=O	GSTO1 counter 38.7
CCN(CC)S(=O)(=O)c1ccc(Cl)c(NC(=O)COC(=O)c2ccc(O)cc2)c1	PME-1 inh 29.0
CN(C)c1ccc(NC(=O)C(=O)C2C(=O)Nc3ccccc32)cc1 (configuration not stated)	none
Cc1cc(C(=O)CSc2nc(N)cc(N)n2)c(C)n1-c1cccc(C(F)(F)F)c1	PME-1 inh 29
CCOC(=O)c1ccc(CC(=O)c2ccc(O)cc2O)o1	none
Nc1c(C(=O)Nc2ccc(Br)cc2)sc2nc(-c3ccco3)ccc12	PME-1 inh 36
O=C(c1ccco1)N1CCN(C(=S)Nc2ccc(F)cc2)CC1	none
CC(CCc1ccccc1)NC(=O)CN1CCSc2ccccc21 (configuration not stated)	GSTO1 counter 36.3
Cc1nn(-c2ccccc2)c2ncc(C(=O)c3cc(Cl)ccc3O)cc12	PME-1 inh 29.4
O=[N+]([O-])c1ccc(N/N=C/c2cccc(O)c2O)c(S(=O)(=O)N2CCOCC2)c1	PME-1 inh 31, GSTO1 counter 46
COC(=O)c1[nH]c2ccccc2c1NC(=O)CN1CCN(C(=O)c2ccco2)CC1	GSTO1 counter 36
COC(=O)CCC(=O)OC1(C)C(=O)C2=CN(CCc3ccccn3)C(c3ccc(OC)cc3)=CC2=C(Br)C1=O (configuration not stated)	GSTO1 counter 66
CCOC(=O)N1CC=C2C(C#N)=C(N)C(C#N)(C#N)[C@H](c3ccccc3OCC)[C@H]2C1	PME-1 inh 27
COc1ccc(-c2cc(-c3cc(OC)ccc3O)[nH]n2)cc1	PME-1 inh 65.7
COc1ccc(NC(=O)Nc2ccc(OC)cc2)cc1	none
Cc1nc(C(=O)NC2CCCCC2)sc1C1(C)CC(c2cccnc2)=NO1 (configuration not stated)	LYPLA2 inh 26.2
Cc1ccc2oc(C(=O)N(C)CCC(O)c3ccccc3)c(C)c2c1 (configuration not stated)	none
O=C1Nc2ccc(C(F)(F)F)cc2N2CCCC12 (configuration not stated)	GSTO1 counter 37.7
COc1cc(OC)c(C2CC(=O)N3CN(c4ccccc4C)CSC3=C2C#N)cc1OC (configuration not stated)	GSTO1 counter 36
CCOC(=O)N1c2ccccc2Sc2ccccc21	none
COc1ccc(NC(=S)NC(=O)C2CCC2)cc1	none
